Measured values taken from PubChem BioAssay (NCI).
This is part of a sample that, as a whole, favours compounds with a hit. Of some 79,000 tested, about 15% had one in any assay. Unmarked numbers belong to inactive results. Activity calls are given as the source filed them. Cut-off read from the data, not from the text of the source: active = growth inhibition above about 70%; inactive = the rest.

Tests used:
[1] = NCI Yeast Anticancer Drug Screen. Data for the rad50 strain (AID 155);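 note: 0% = growth of vehicle-only cultures of the same strain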; details: S. cerevisiae rad50 strain growth inhibition, hits give high values
Outline: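 Vehicle-treated cultures provide the reference for the growth inhibition reported for compound-exposed, repair-deficient yeast.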

[2] = NCI Yeast Anticancer Drug Screen. Data for the mec2-1 strain (AID 157); details: S. cerevisiae mec2-1 strain, hits give high values
Outline: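 Mutant yeast (mec2-1) grown with compound; growth inhibition relative to vehicle control reported.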

[3] = NCI Yeast Anticancer Drug Screen. Data for the sgs1 mgt1 strain (AID 161);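 note: 0% = growth of cultures given vehicle only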; details: S. cerevisiae sgs1 mgt1 strain, hits give high values
Outline: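 Percent growth inhibition was derived by comparing compound-exposed mutant yeast with vehicle-exposed cultures. The strain carries alterations in DNA damage repair.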

[4] = NCI Yeast Anticancer Drug Screen. Data for the cln2 rad14 strain (AID 165);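 note: 0% = growth equal to vehicle treated cultures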; details: S. cerevisiae cln2 rad14 strain, hits give high values
Outline: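 Readout is yeast growth inhibition versus vehicle-treated controls, using a strain with cln2 and rad14 alterations exposed to compound.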

[5] = NCI Yeast Anticancer Drug Screen. Data for the bub3 strain (AID 167); details: S. cerevisiae bub3 mutant strain, hits give high values
Outline: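 Mutant yeast screening strain plus compound; vehicle-treated cultures serve as the 0% inhibition reference.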

[6] = NCI Yeast Anticancer Drug Screen. Data for the mlh1 rad18 strain (AID 175); details: S. cerevisiae mlh1 rad18 strain growth inhibition, hits give high values
Outline: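 Genetically defined yeast (DNA repair-deficient) exposed to compounds; growth inhibition determined relative to vehicle.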

[7] = at 5.0 µM (retest, dose inferred, filed as 0.5)
[8] = at 50.0 µM (retest, dose inferred, filed as 5.0)

| Structure (SMILES) | growth inhibition [1, 7] | growth inhibition [1, 8] | growth inhibition ([1]; at 50.0 µM) | growth inhibition [2, 7] | growth inhibition [2, 8] | growth inhibition ([2]; at 50.0 µM) | growth inhibition [3, 7] | growth inhibition [3, 8] | growth inhibition ([3]; at 50.0 µM) | growth inhibition [4, 7] | growth inhibition [4, 8] | growth inhibition ([4]; at 50.0 µM) | growth inhibition [5, 7] | growth inhibition [5, 8] | growth inhibition ([5]; at 50.0 µM) | growth inhibition [6, 7] | growth inhibition [6, 8] | growth inhibition ([6]; at 50.0 µM) |
| --- | --- | --- | --- | --- | --- | --- | --- | --- | --- | --- | --- | --- | --- | --- | --- | --- | --- | --- |
| S=C(Nc1ccc(N=Nc2ccccc2)cc1)SCc1ccccc1 | 1% | 16% | 63.3% | 3% | 25% | 97.7% (active) | 4% | 28% | 95.6% (active) | 3% | 8% | 89.6% (active) | -1% | 11% | 98.5% (active) | -6% | 59% | 96% (active) |
| Cc1ccc2c(c1C)-c1c(ccc(C)c1C)C(=O)C2=O | 13% | 98% (active) | 99.3% (active) | 35% | 99% (active) | 99.4% (active) | 5% | 99% (active) | 99.7% (active) | -14% | 98% (active) | 99.6% (active) | 46% | 98% (active) | 99.5% (active) | 75% (active) | 99% (active) | 99.5% (active) |
| O=c1c2ccccc2sc2c1c(N(CCO)CCO)cc1ccccc12 | 45% | 94% (active) | 97.5% (active) | 6% | 94% (active) | 95.8% (active) | 12% | 93% (active) | 97.9% (active) | -7% | 78% (active) | 96.2% (active) | -5% | 93% (active) | 96.8% (active) | 19% | 95% (active) | 97.6% (active) |
| C=Cc1ccccc1C1(O)C=CC(OC)(OC)C=C1 | 17% | 25% | 44% | 11% | 16% | 7.1% | 12% | 14% | 34.5% | 17% | 31% | -2.15% | 8% | 9% | 44.2% | 21% | 32% | 15.2% |
| Cc1cccc2ccc3cc(CC(=O)O)c4cccc(C)c4c3c12 | 45% | 99% (active) | 99.7% (active) | 33% | 99% (active) | 99.8% (active) | 42% | 99% (active) | 99.8% (active) | 33% | 99% (active) | 99.5% (active) | 32% | 99% (active) | 99.8% (active) | 36% | 99% (active) | 99.7% (active) |
| O=C(OC1CC2CC1C1CC=CC21)c1ccccc1 (stereo not given) | -3% | -3% | -5.55% | -6% | 2% | 10.9% | -8% | 1% | -3.8% | -5% | -24% | -4.4% | 46% | 68% | 21.9% | -5% | -3% | -3.95% |
| CCCc1cc(-c2ccc(O)c(CCC)c2)ccc1O | 92% (active) | 99% (active) | 99.6% (active) | 98% (active) | 99% (active) | 99.7% (active) | 90% (active) | 99% (active) | 99.5% (active) | 96% (active) | 99% (active) | 99.3% (active) | 99% (active) | 100% (active) | 99.7% (active) | 96% (active) | 99% (active) | 99.2% (active) |
| CCC(C)Sc1nc2c([nH]1)c(=S)n(C)c(=O)n2C (stereo not given) | 9% | 39% | 87.7% (active) | 20% | 52% | 96% (active) | 5% | -19% | 96.7% (active) | -3% | 17% | 23.9% | 16% | 49% | 95.7% (active) | 1% | 24% | 95.2% (active) |
| CCOC(=O)C(=O)Nc1nc2c(s1)C(=O)c1ccccc1C2=O | 14% | 96% (active) | 98.5% (active) | 18% | 98% (active) | 95.8% (active) | 14% | 99% (active) | 96.9% (active) | -3% | 89% (active) | 90% (active) | 46% | 96% (active) | 98.5% (active) | 17% | 94% (active) | 96.3% (active) |
| CC1(C)CC(=O)C2=C(C1)Nc1ccccc1CC2c1c[nH]c2ccccc12 (stereo not given) | -6% | 77% (active) | -7.2% | -1% | 85% (active) | 3.35% | -8% | 68% | 5.35% | -62% | 82% (active) | 52.2% | -4% | 68% | 10.8% | 0% | 84% (active) | 0% |
